# Source: PubChem BioAssay (NCATS)
# Several values for one entry are separate records, joined by “and”; a condition that tells them apart may be missing. Equal values may be shown once. Inconclusive results are not listed. Where a call stands in place of a potency, no number is given. Activity calls are given as the source filed them. Unless noted, calls follow the shape of the full dose curve.
# Key:
# [1] = qHTS for Inhibitors of the Functional Ribonucleoprotein Complex (vRNP) of Lassa (LASV) Arenavirus: LASV Primary Screen - GLuc reporter signal (AID 1347082; calls by dose curve; tested in HEK293 reporter line; also: nearly all actives have a fitted effect of over 60% in size; also: potency is read from the fitted curve at half-maximal effect)
# [2] = qHTS for Inhibitors of the Functional Ribonucleoprotein Complex (vRNP) of Lassa (LASV) Arenavirus: Viability assay - alamar blue signal for LASV Primary Screen (AID 1347083; calls by dose curve; tested in HEK293 reporter line; also: nearly all actives have a fitted effect of over 80% in size; also: potency is read from the fitted curve at half-maximal effect)
# [3] = molecular target: Nucleoprotein (Lymphocytic choriomeningitis virus (strain Armstrong)) (UniProt P09992); experiment: qHTS for Inhibitors of the Functional Ribonucleoprotein Complex (vRNP) of Lymphocytic Choriomeningitis Arenaviruses (LCMV): LCMV Primary Screen - GLuc reporter signal (AID 1347086); also: nearly all actives have a fitted effect of over 70% in size; also: potency is read from the fitted curve at half-maximal effect
# Nucleoprotein (Lymphocytic choriomeningitis virus (strain Armstrong)), sequence (P09992 whole entry, looked up): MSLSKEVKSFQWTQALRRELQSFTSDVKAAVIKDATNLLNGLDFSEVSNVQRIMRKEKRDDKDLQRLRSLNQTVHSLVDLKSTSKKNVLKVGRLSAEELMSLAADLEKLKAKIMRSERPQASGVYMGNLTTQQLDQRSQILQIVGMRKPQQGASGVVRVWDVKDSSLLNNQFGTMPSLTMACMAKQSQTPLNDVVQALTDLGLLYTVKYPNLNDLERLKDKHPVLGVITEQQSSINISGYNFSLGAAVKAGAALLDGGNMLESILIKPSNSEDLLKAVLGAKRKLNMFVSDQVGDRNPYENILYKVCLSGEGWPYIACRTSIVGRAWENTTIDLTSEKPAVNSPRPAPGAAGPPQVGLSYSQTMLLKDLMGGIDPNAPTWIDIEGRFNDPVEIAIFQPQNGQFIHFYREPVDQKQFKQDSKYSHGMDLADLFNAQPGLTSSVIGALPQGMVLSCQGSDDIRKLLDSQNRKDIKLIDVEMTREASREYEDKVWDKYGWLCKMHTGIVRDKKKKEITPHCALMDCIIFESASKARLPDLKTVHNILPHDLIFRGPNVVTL
# [4] = Primary qHTS for inhibitors of SARS-S pseudo-typed particle cell entry (AID 1479145); also: nearly all actives have a fitted effect of over 45% in size
# [5] = Primary qHTS for Huh7 cytotoxicity: counterscreen for inhibitors of MERS-S pseudotyped particle cell entry (AID 1479147); details: outcome: dose series up to 57.1 µM unless noted
# [6] = Primary qHTS for inhibitors of MERS-S pseudo-typed particle cell entry (AID 1479149); also: nearly all actives have a fitted effect of over 60% in size
# [7] = Primary qHTS for Vero E6 cytotoxicity: counterscreen for inhibitors of SARS-S pseudo-typed particle cell entry (AID 1479150); details: outcome: dose series up to 57.1 µM unless noted
# [8] = Cytotoxicity counterscreen for inhibitors of SARS-CoV-2 cell entry (AID 1645845); also: nearly all actives have a fitted effect of over 50% in size
# In short: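 Counterscreen run in the same HEK293-ACE2 line as the pseudotyped-particle entry assay, without particles. Viability after 48 h at 37 C was read as ATP luminescence, scaled between cell-containing and cell-free wells.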
# [9] = Primary qHTS to identify inhibitors of SARS-CoV-2 cell entry (AID 1645846); details: activity change, negative = inhibition: at 57.1 µM (top of the series) unless noted; also: nearly all actives have a fitted effect of over 45% in size
# In short: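 Inhibition of spike-mediated entry was scored in human ACE2-transfected Expi293F cells. Particles were MLV-pseudotyped with Wuhan-Hu-1 S carrying a 19-aa C-terminal deletion; signal was luciferase after two days, scaled between spike PP and fusion-protein-free PP.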
smiles,measurement,setting,value
O=C1c2ccccc2C(=O)N1Cc1ccccc1,Potency,[1],inactive
same,Potency,[2],inactive
same,Potency,[3],inactive
CC#CCn1c(N2CCC[C@@H](N)C2)nc2c1c(=O)n(Cc1nc(C)c3ccccc3n1)c(=O)n2C,Potency,[1],inactive
same,Potency,[2],inactive
same,Potency,[3],inactive
same,Potency,[4],inactive
same,outcome,[5],inactive
same,Potency,[6],inactive
same,outcome,[7],inactive
same,Potency,[8],inactive
same,"activity change, negative = inhibition",[9],-18.4% and -12.2%
COc1ccc(-c2cc3nccn3c(Nc3ncccc3C(N)=O)n2)cc1OC,Potency,[1],inactive
same,Potency,[2],2.17 µM (active)
same,Potency,[3],inactive
same,Potency,[8],inactive
COc1cc(C(=O)O[C@@H]2CC(C)=CC[C@@]3(C)CC[C@](O)(C(C)C)[C@H]23)ccc1O,Potency,[1],inactive
same,Potency,[2],inactive
same,Potency,[3],inactive
Cc1ccc(NC(=O)Nc2cc(C(F)(F)F)ccc2F)cc1Nc1ccc2c(c1)NC(=O)C2=Cc1ccc[nH]1,Potency,[1],30.6 µM (active)
same,Potency,[2],17.2 µM (active)
same,Potency,[3],27.3 µM (active)
C[C@]1(c2nc3c(C(N)=O)cccc3[nH]2)CCCN1,Potency,[1],inactive
same,Potency,[2],2.73 µM (active)
same,Potency,[3],inactive
same,Potency,[8],inactive
same,"activity change, negative = inhibition",[9],-3.68%
C=CCNc1c(O)cc2c(O)c1C[C@@H](C)C[C@H](OC)[C@@H](O)[C@@H](C)C=C(C)[C@H](OC(N)=O)[C@@H](OC)C=CC=C(C)C(=O)N2,Potency,[1],10.9 µM (active)
same,Potency,[2],4.85 µM (active)
same,Potency,[3],4.85 µM (active)
COc1ccc(CCC(=O)c2c(O)cc(O[C@@H]3O[C@H](CO)[C@@H](O)[C@H](O)[C@@H]3O[C@@H]3O[C@@H](C)[C@H](O)[C@@H](O)[C@@H]3O)cc2O)cc1O,Potency,[1],7.69 µM (active)
same,Potency,[2],5.44 µM (active)
same,Potency,[3],6.11 µM (active)
CCNC(=O)c1cc2c(-c3cc(OCCN4CCCC4)c(Cl)cc3Cl)nc(N)nc2s1,Potency,[1],4.85 µM (active)
same,Potency,[2],4.32 µM (active)
same,Potency,[3],1.37 µM (active)
COc1cc2ncn(-c3cc(OCc4ccccc4S(C)(=O)=O)c(C#N)s3)c2cc1OC,Potency,[1],inactive
same,Potency,[2],27.3 µM (active)
same,Potency,[3],inactive
same,Potency,[8],inactive
CN(C)Cc1cccc(N=C(c2ccccc2)c2c(O)[nH]c3cc(C(=O)N(C)C)ccc23)c1,Potency,[1],inactive
same,Potency,[2],13.7 µM (active)
same,Potency,[3],inactive
same,Potency,[8],inactive
CCCCCC[C@@H](O)C/C=C\CCCCCCCC(=O)O,Potency,[1],inactive
same,Potency,[2],inactive
same,Potency,[3],inactive
same,outcome,[5],inactive
same,Potency,[6],inactive
same,outcome,[7],inactive
same,Potency,[8],inactive
same,"activity change, negative = inhibition",[9],-16.6%
COc1cc2c(cc1OC)CN(CCc1ccc(NC(=O)c3cc(OC)c(OC)cc3NC(=O)c3cnc4ccccc4c3)cc1)CC2,Potency,[1],inactive
same,Potency,[2],19.3 µM (active)
same,Potency,[3],inactive
same,Potency,[8],inactive
C=C1C2[C@H](OC(C)=O)[C@@H]3CC(=O)[C@]4(C)OC[C@@]3(C)[C@@]4(O)[C@@H](OC(C)=O)[C@H](OC(C)=O)[C@@]2(COC(=O)c2ccccc2)[C@@H](OC(C)=O)C[C@@H]1O (some centres undefined),Potency,[1],inactive
same,Potency,[2],inactive
same,Potency,[3],inactive
